# In PubChem BioAssay (NCATS):
# Records with an inconclusive call do not appear. Values without a mark were called inactive. Active and inactive are the calls of the source. Calls come from the whole dose curve; as a rule, active = well fitted inhibition curve with a large enough effect; inconclusive = small, poorly fitted or top-dose-only effect; inactive = flat fitted curve, though single readings scatter.
# Assay: BET inhibitor-based combinations targeting novel dependencies in MECOM-rearranged (r) AML: AML-194 cell line (AID 2202237; note: nearly all actives have a fitted effect of over 40% in size)
# Settings: AML-194 (MECOM-r AML) viability, CellTiter-Glo, 48 h; series mostly up to 46 µM; viability (% of control): at the top concentration
# Text: Ecotropic viral insertion site 1 (EVI1) is located on chromosome 3q26.2 as part of the MECOM (MDS and EVI1 complex) locus. Under normal hematopoiesis, EVI1 is a regulator of hematopoietic stem cell maintenance and self-renewal and EVI1 levels decrease as the cells differentiate. In approximately 5-10% of de novo acute myeloid leukemia (AML) EVI1 is aberrantly expressed, including Chromosomal inv(3)(q21;q26.2) or t(3;3)(q21;q26.2) alterations (MECOM-r) that account for about 50% of AML with EVI1 overexpression 31. AMLs with high levels of EVI1 have a poor prognosis and an overall survival time averaging between 10-14 months. EVI1 overexpression confers resistance in leukemia cells, highlighting the need to develop new targeted therapies for EVI1 overexpressing AMLs.
# Here, we performed an unbiased chemical drug screening by evaluating the single agent activity of a collection of 2,480 oncology-focused, approved and investigational drugs (NCATS Mechanism Interrogation Plates, MIPE v5.0) against a panel of seven AML cell lines. These included four MECOM-r cell-lines (AML-191, AML-194, UCSD-AML1 and HNT-34) and three non-MECOM-r AMLs (MV4-11, OCI-AML3 and SET-2). Exploiting the mechanistic redundancy built in the library, we identified target-level sensitivities in MECOM-r AML cells and relative activity as compared to other AML subtypes.
# A collection of 2480 mechanistically annotated dugs (MIPE v5.0) was used to screen four 3q26.2 rearranged AML cell lines and three non-3q26.2 rearranged AML cell lines. This library purposely exploits redundancy by including multiple inhibitors of key onco-targets, while simultaneously encompassing mechanistic diversity, targeting more than 800 distinct mechanisms of action. Briefly, cells were seeded in 5 uL of growth media using a Multidrop Combi dispenser into 1536 well white polystyrene tissue culture treated plates (Corning) at a density of 500cells/well. For each cell-line, for each of the 2480 drugs in MIPE v5.0 library, an 11-point dose curve was generated via a 1536 pin-tool. Plates were incubated for 48 hr at standard incubator conditions, covered by a stainless steel gasketed lid to prevent evaporation. Cell viability was determined by luminescence based, Cell Titer Glo assay (Promega). In detail, 3 uL of Cell Titer Glo were added to each well and plates were incubated at room temperature for 15 min with a stainless-steel lid in place. Luminescence readings were taken using a Viewlux (PerkinElmer) with a 2 s exposure time per plate. Compound dose-response curves were normalized to DMSO and empty well controls on each plate. Quantitative drug activity data from dose-response curves was determined utilizing area Under the Curve (AUC) and Z-transformed AUC (Z-AUC, a mean-centering transformation applied to each individual cell-line screened).
# Potency is the fitted concentration of half-maximal effect.
SMILES,Potency,viability (% of control)
Cc1cnc(Nc2ccc(F)cc2Cl)nc1-c1c[nH]c(C(=O)N[C@H](CO)c2cccc(Cl)c2)c1,18600 nM (active),
COc1ccc(CCN(C)CCCC(C#N)(c2ccc(OC)c(OC)c2)C(C)C)cc1OC (stereo not given),,91%
Cc1c(NC(=O)c2ccc(C(C)(C)C)cc2)cccc1-c1cn(C)c(=O)c(Nc2ccc(C(=O)N3CCOCC3)cc2)n1,,86.9%
CCOC(=O)C1=C(C)NC2=C(C(=O)CC(C)(C)C2)C1c1ccc(-c2ccccc2)cc1 (stereo not given),,103%
CC1=C(C)C(=O)C(C(CCCCCC(=O)O)c2ccccc2)=C(C)C1=O (stereo not given),,111%
CN1CCN(C2=Nc3cc(Cl)ccc3Nc3ccccc32)CC1,,69.9%
NCCc1cnc[nH]1,,87.5%
CC[C@@H](C)Nc1cc(C(=O)NC2CC3CC[C@@H](C2)N3c2ccc(C(=O)C3CC3)cn2)c(C)cc1C(N)=O (stereo not given in full),105 nM (active),
COc1cc(N2CCN(C)CC2)ccc1Nc1nccc(-c2cn(C)c3cnccc23)n1,14800 nM (active),
COc1cccc2c1c(O)c(C(=O)N(C)c1ccc(C(F)(F)F)cc1)c(=O)n2C,,97.1%
Cc1cc2c(cc1C1(c3ccc(C(=O)O)cn3)CC1)C(C)(C)CCC2(C)C,,101%
N[C@@H](Cc1c[nH]c2ccc(O)cc12)C(=O)O,,108%
COc1ccc(F)c(F)c1C(=O)c1cnc(NC2CCN(S(C)(=O)=O)CC2)nc1N,2090 nM (active),
O=C(/C=C/C#Cc1cccc(NS(=O)(=O)c2ccccc2)c1)NO,910 nM (active),
COc1cc2c(Oc3ccc(-c4cnc(Nc5ccc(F)cc5)n(C)c4=O)cc3F)ccnc2cc1OCCCN1CCOCC1,5250 nM (active),
CC[C@H]1CN2CCc3cc(OC)c(OC)cc3[C@@H]2C[C@@H]1C[C@H]1NCCc2cc(OC)c(OC)cc21,372 nM (active),
CC(C)(C)C(=O)Oc1ccc2c(c1)nc(NC(=O)c1cccc([N+](=O)[O-])c1)n2CCCO,,102%
CCc1cc(-c2n[nH]c(C)c2-c2ccc3c(c2)OCCO3)c(O)cc1O,16600 nM (active),
CCc1ccc(/C=C2/SC(=S)NC2=O)cc1,,92.9%
CN1c2ccccc2C(=O)N2CCc3c([nH]c4ccccc34)C21 (stereo not given),1320 nM (active),

SMILES,Potency,viability (% of control)
COc1ccc2nc3n[nH]c(C)c3c(NCCOCCO)c2c1,,111%
CC(C)c1cc(C(C)C)c(CC(=O)NS(=O)(=O)Oc2c(C(C)C)cccc2C(C)C)c(C(C)C)c1,,95.8%
Nc1nc2c(ncn2COC(CO)CO)c(=O)[nH]1,,101%
Cc1ccc(C(=O)Nc2ccc(S(=O)(=O)O)c3cc(S(=O)(=O)O)cc(S(=O)(=O)O)c23)cc1NC(=O)c1cccc(NC(=O)Nc2cccc(C(=O)Nc3cc(C(=O)Nc4ccc(S(=O)(=O)O)c5cc(S(=O)(=O)O)cc(S(=O)(=O)O)c45)ccc3C)c2)c1,,114% [at 15.6 µM]
OC(c1cc(C(F)(F)F)nc2c(C(F)(F)F)cccc12)C1CCCCN1 (stereo not given),20900 nM (active),
COc1cc2ncnc(-n3nc(-c4ccccn4)nc3N)c2cc1OC,6610 nM (active),
NC(=O)Nc1cc(-c2ccc(CN3CCOCC3)cc2)sc1C(N)=O,742 nM (active),
C#CC[C@H](c1nc2cc(Cl)ccc2c(=O)n1Nc1ccccc1)N(CCCN)C(=O)c1cccc(Cl)c1F,3320 nM (active),
Cc1ccccc1-n1c(Cn2nc(-c3cccc(O)c3)c3c(N)ncnc32)nc2cccc(C)c2c1=O,,93%
O=C(NC1CCNCC1)c1[nH]ncc1NC(=O)c1c(Cl)cccc1Cl,2630 nM (active),
CCS(=O)(=O)N1CCC([C@@H](C)n2c(C)c(C(=O)NCc3c(OC)cc(C)[nH]c3=O)c3ccccc32)CC1,,114%
COc1ccc(CNc2nc(N(CCO)CCO)nc3c2ncn3C(C)C)cc1,5900 nM (active),
CC1c2ccccc2CN1NC(=O)c1ccc(Cl)c(S(N)(=O)=O)c1 (stereo not given),,104%
CC1COC2(CCN(c3nc(=O)c4cc(C(F)(F)F)cc([N+](=O)[O-])c4s3)CC2)O1 (stereo not given),,108%
Cc1ccc([N+](=O)[O-])cc1S(=O)(=O)N(C)/N=C/c1cnc2ccc(Br)cn12,186 nM (active),
CC1(C)Cc2c(sc(NC(=S)NC(=O)c3ccccc3)c2C(=O)O)CO1,,111%
NC(=O)c1ccc(-c2nc(-c3ccc4c(c3)OCCO4)c(-c3ccccn3)[nH]2)cc1,,85.6%
Clc1ccc2nsnc2c1NC1=NCCN1,,109%
O=C(CN1C(=O)C2(CCCC2)NC[C@H]1c1cc(F)cc(F)c1)Nc1ccc2c(c1)C[C@@]1(C2)C(=O)Nc2ncccc21,,112%
CC(=O)Oc1cc2c(s1)CCN(C(C(=O)C1CC1)c1ccccc1F)C2 (stereo not given),,100%
